The values that follow come from PubChem BioAssay (NCATS).

Each structure is given as a SMILES string. Records with an inconclusive call do not appear. Calls of active or inactive are those of the source. The call rests on the fitted dose curve; in most records, active means well fitted cell-killing curve with a large enough effect; inconclusive means small, poorly fitted or top-dose-only effect, or effect the other way; inactive means no such curve, though single readings can be large or run the other way.
Potency means the concentration at half of the fitted maximal effect.

This assay is described as follows: Quantitative High-Throughput drug screen in 47 multiple myeloma cell lines against the NCATS MIPE library collection: RPMI8226_ATCC cell viability assay (AID 1919871). Further: nearly all actives have a fitted effect of over 30% in size. To be noted: RPMI8226 myeloma viability, CellTiter-Glo ATP luminescence, 48 h; series mostly up to 45.8 µM. The text has this:
PI: Beverly A. Mock Ph.D.
Laboratory of Cancer Biology and Genetics,
Center for Cancer Research, National Cancer Institute,
National Institute of Health, Bethesda, Maryland
Drug resistance and disease progression are common in multiple myeloma (MM) patients, underscoring the need for new therapeutic combinations. […] We hypothesized that effective combinations would reduce MYC expression and enhance p16 activity. […] These preclinical data identify potentially useful drug combinations for evaluation in drug-resistant MM and reveal potential mechanisms of combined drug sensitivity.
Described herein is the primary MIPE qHTS used to cherrypick compounds. Validated compounds were then further tested for potential synergistic activiy.
[1] Peat TJ, Gaikwad SM, Dubois W, Gyabaah-Kessie N, Zhang S, Gorjifard S, Phyo Z, Andres M, Hughitt VK, Simpson RM, Miller MA, Girvin AT, Taylor A, Williams D, D'Antonio N, Zhang Y, Rajagopalan A, Flietner E, Wilson K, Zhang X, Shinn P, Klumpp-Thomas C, McKnight C, Itkin Z, Chen L, Kazandijian D, Zhang J, Michalowski AM, Simmons JK, Keats J, Thomas CJ, Mock BA. Drug combinations identified by high-throughput screening promote cell cycle transition and upregulate Smad pathways in myeloma. Cancer Lett. 2023 Aug 1;568:216284. doi: 10.1016/j.canlet.2023.216284. Epub 2023 Jun 24. PMID: 37356470; PMCID: PMC10408729.
SEQUENCE No. (e.g., 1, 2, 3, etc.); […] (e.g., Cells, Incubation, Reagent, etc.); VALUE and DESCRIPTION.
1; Cells; 5 uL; white, solid bottom 1536-well Greiner assay plate.
2; Compounds; 23 nL; Kalypsis pin tool (Wako USA) equipped with a 1536-well pin head to transfer to the assay plates.
3; Incubation; 48 hours; 37C incubation.
4; Reagent;5uL; CellTiter Glo (Promega).
5; Detector; 425V; Luminescence; Viewlux PerkinElmer.
NOTES (numbers refer to Sequence numbers above)
1. The cell-based screening methods employed in this study were like those previously published. Briefly, the corresponding myeloma cell lines were screened in 1,536-well plates with 500 cells, 5-uL per well for inhibition of cell viability (assessed by measuring ATP levels with CellTiterGlo).
2. NCATS MIPE 4.0 library of approved and investigational drugs were added using the Kalypsis pin tool. Wells treated with DMSO only for 100% viability and media only for 0% viability were used as controls.
3. The assay plates were covered and incubated for 48 hours in a 37C, 5% CO2 incubator with controlled humidity.
4. After 48 hours, CellTilter-GloTM luminescent substrate mix (Promega) reagent was added to the assay plate and plates we incubated for 5 min at room temperature.
5. Signal was measured as median relative luminescence units on a ViewLux (PerkinElmer) multiplate reader.
[1] Heske CM, Davis MI, Baumgart JT, Wilson K, Gormally MV, Chen L, Zhang X, Ceribelli M, Duveau DY, Guha R, Ferrer M, Arnaldez FI, Ji J, Tran HL, Zhang Y, Mendoza A, Helman LJ, Thomas CJ. Matrix Screen Identifies Synergistic Combination of PARP Inhibitors and Nicotinamide Phosphoribosyltransferase (NAMPT) Inhibitors in Ewing Sarcoma. Clin Cancer Res. 2017 Dec 1;23(23):7301-7311. doi: 10.1158/1078-0432.CCR-17-1121. Epub 2017 Sep 12. PMID: 28899971; PMCID: PMC6636827.
In the case of `O=C1N(c2ccccc2)c2ccccc2C1(Cc1ccncc1)Cc1ccncc1`, the Potency result is “inactive”.
For `CN1C2CCC1CC(OC(=O)C(CO)c1ccccc1)C2` (stereo not given), the Potency result is “inactive”.
For the molecule `Nc1nc2c(ncn2COC(CO)CO)c(=O)[nH]1`, the Potency was 26.4 µM (active).
With `O=C(Nc1ccc([N+](=O)[O-])cc1Cl)c1cc(Cl)ccc1O`, the Potency is 1.05 µM (active).
As for `CN1C(C(=O)Nc2ccccn2)=C(O)c2ccccc2S1(=O)=O`, the Potency result is “inactive”.
Take `NC12CC3CC(CC(C3)C1)C2`: the Potency was 0.833 µM (active).
With `CCOC(=O)C(C)(C)Oc1ccc(Cl)cc1`, the Potency result was “inactive”.
For `C[C@@H]1CC(=O)NN=C1c1ccc(NN=C(C#N)C#N)cc1`, the Potency was 20.9 µM (active).
`CC[C@@]1(O)C(=O)OCc2c1cc1n(c2=O)Cc2cc3c(CN(C)C)c(O)ccc3nc2-1`: the Potency was 14.8 µM (active).
Consider `CN(CCOc1ccc(NS(C)(=O)=O)cc1)CCc1ccc(NS(C)(=O)=O)cc1`, for which the Potency entry was “inactive”.
Regarding `CCCCc1oc2ccccc2c1C(=O)c1cc(I)c(OCCN(CC)CC)c(I)c1`, the Potency was 18.7 µM (active).
Turning to `N[C@@H](Cc1c[nH]c2ccc(O)cc12)C(=O)O`, the Potency was 1.05 µM (active).
Next, `CNCCCC12CCC(c3ccccc31)c1ccccc12`: 20.9 µM (active); `COc1ccc2[nH]cc(CCNC(C)=O)c2c1`: “inactive”.
Regarding `NC(=O)NO`, the Potency was 3.72 µM (active).
`CC(C)C(=O)Nc1ccc([N+](=O)[O-])c(C(F)(F)F)c1`: the Potency entry was “inactive”.
In the case of `CS(=O)(=O)CCNCc1ccc(-c2ccc3ncnc(Nc4ccc(OCc5cccc(F)c5)c(Cl)c4)c3c2)o1`, the Potency is 26.4 µM (active).
In the case of `CCOC(=O)c1ncn2c1CN(C)C(=O)c1cc(F)ccc1-2` it was 2.64 µM (active); in that of `Nc1nnc(-c2cccc(Cl)c2Cl)c(N)n1`, “inactive”; in that of `CN1CCN(C2=Nc3cc(Cl)ccc3Nc3ccccc32)CC1`, “inactive”.
In the case of `CCc1cccc2c3c([nH]c12)C(CC)(CC(=O)O)OCC3` (stereo not given) it was “inactive”; in that of `CCC1(C)CC(=O)NC1=O` (stereo not given), “inactive”; in that of `CC#C[C@]1(O)CC[C@H]2[C@@H]3CCC4=CC(=O)CCC4=C3[C@@H](c3ccc(N(C)C)cc3)C[C@@]21C`, 3.72 µM (active).
Consider `CN(C)CCC=C1c2ccccc2C=Cc2ccccc21`, for which the Potency was 6.62 µM (active).
Take `CN1CCC(=C2c3ccccc3CC(=O)c3sccc32)CC1`: the Potency entry is “inactive”.
With `O=c1c(-c2ccc(O)cc2)coc2cc(O)cc(O)c12`, the Potency was 20.9 µM (active).
Take `Clc1ccccc1C(c1ccccc1)(c1ccccc1)n1ccnc1`: the Potency is 14.8 µM (active).
For `CN(C)CCOC(c1ccccc1)c1ccccc1`, the Potency entry is “inactive”.
Take `Cn1c(=O)c2[nH]cnc2n(C)c1=O`: the Potency result is “inactive”.
For the molecule `O=c1[nH]cc(F)c(=O)[nH]1`, the Potency is 0.235 µM (active).
`Clc1ccc(C(c2ccccc2Cl)C(Cl)Cl)cc1` (stereo not given): the Potency is 23.5 µM (active).
As for `COc1cc2nc(N3CCN(C(=O)C4COc5ccccc5O4)CC3)nc(N)c2cc1OC` (stereo not given), the Potency was 16.6 µM (active).
Regarding `CS(=O)(=O)Nc1ccc([N+](=O)[O-])cc1Oc1ccccc1`, the Potency was 16.6 µM (active).
As for `COc1ccccc1N1CCN(CC(O)COc2cccc3ccccc23)CC1` (stereo not given), the Potency was 26.4 µM (active).
As to `Cn1cnc2c1c(=O)[nH]c(=O)n2C`, the Potency is 20.9 µM (active).
Turning to `Cc1ccccc1N1C(=O)c2cc(S(N)(=O)=O)c(Cl)cc2NC1C` (stereo not given), the Potency is 7.43 µM (active).
Regarding `Cc1cc(C(C)(C)C)cc(C)c1CC1=NCCN1`, the Potency entry was “inactive”.
`NCCCCCC(=O)O`: the Potency entry was “inactive”.
On to `Cn1ccc2cc3c(cc21)CCN3C(=O)Nc1cccnc1`, for which the Potency entry was “inactive”.
`O=C1c2c(O)ccc(O)c2C(=O)c2c(NCCNCCO)ccc(NCCNCCO)c21`: the Potency was 4.69 µM (active).
